Screening data: PubChem BioAssay, National Center for Advancing Translational Sciences (NCATS)
Hits are enriched below; roughly 7.1% of the tested compounds scored in any of these assays.
ELG1 genotox – qHTS screen for small molecules that induce genotoxicity in human embryonic kidney (HEK293T) cells expressing luciferase-tagged ELG1; HEK293T ELG1-luciferase reporter, luminescence, 16 h; Potency, µM (top dose mostly 46 µM), inactives show at the highest dose activity change, positive = activation, most hits filed as activators; actives 1.3% (n = 330,000); AID 504466, 2011; further: % of control where 0% means no effect; nearly all actives have a fitted effect of over 60% in size
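Screening used a luciferase reporter fused to human ELG1 in HEK293T cells. Luminescence was read on a CCD plate imager after 16 hr exposure and 30 min ONE-Glo incubation.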
MCF10A rereplic – A quantitative high throughput screen for small molecules that induce DNA re-replication in MCF 10a normal breast cells; MCF 10A DNA re-replication, Hoechst nuclear intensity, 48 h; Potency, µM (titrated, usually from 46.1 µM), for the others: top-dose activity, positive = re-replication, actives largely listed as activators; actives 2.9% (n = 350,000); AID 624296, 2012; further: % of control where 0% means no effect; nearly all actives have a fitted effect of over 50% in size
ELG1 repair inh – qHTS screen for small molecules that inhibit ELG1-dependent DNA repair in human embryonic kidney (HEK293T) cells expressing luciferase-tagged ELG1. HEK293T ELG1-luciferase reporter, luminescence, 16 h; DNA damage induced by 5-fluorouridine. Potency, µM (titrated, usually from 46.1 µM), inactives show at the highest dose activity change, negative = inhibition, actives largely listed as inhibitors. actives 2.3% (n = 330,000); further: on the % scale 0 is the no-effect control and ±100 the full control effect; nearly all actives have a fitted effect of over 55% in size
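In this reporter screen, reduction of luminescence relative to DMSO vehicle indicated activity. Compounds and 5-fluorouridine were added together to 2,000 cells per well, incubated for 16 hr at 37 °C, then developed with ONE-Glo.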
SW480 rerep – A quantitative high throughput screen for small molecules that induce DNA re-replication in SW480 colon adenocarcinoma cells; SW480 DNA re-replication, Hoechst DNA content imaging, 48 h; actives 1.8% (n = 340,000); Potency, µM (top dose mostly 46.1 µM), for inactives: top-dose re-replication activation, most hits filed as activators; further: % of control where 0% means no effect; nearly all actives have a fitted effect of over 55% in size
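Cells (250 per well) received 23 nL compound or DMSO by pin tool and were kept 48 hr at 37 C, 5% CO2. Nuclei were then stained with Hoechst for 40 min and scanned for DNA content.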
AT treatment – qHTS Assay for Identifying a Potential Treatment of Ataxia-Telangiectasia; F2112 A-T fibroblasts, KAP-1 phosphorylation AlphaLISA; neocarzinostatin DNA damage 30 min before lysis; Potency, µM (doses to about 57.5 µM), inactives show at the top dose activation, usual class: activators; actives 0.19% (n = 320,000); further: % of control where 0% means no effect; nearly all actives have a fitted effect of over 45% in size
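hTERT-immortalized A-T patient fibroblasts (F2112), 500 cells/well in OPTI-MEM, 1% FBS, got compounds for 60 min, then NCS for 30 min at 37C. Lysates were then assayed for phospho-KAP-1 by AlphaLISA (anti-pKAP1 donor, anti-KAP1 acceptor beads), 6 hr at 25C.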
p53 reactivator – qHTS assay for re-activators of p53 using a Luc reporter; H1299 p53-A138V BP100-luciferase reporter, luminescence, 24 h; Potency, µM (titrated, usually from 92.2 µM), for the others: at the highest dose activity change, positive = activation, most hits filed as activators; actives 0.063% (n = 320,000); further: % of control where 0% means no effect; nearly all actives have a fitted effect of over 45% in size
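p53-null H1299 cells stably carrying temperature-sensitive p53-A138V and a BP100-luciferase reporter were pinned with compounds (4-point, 1:5 series) and held 24 hrs at 37 deg C. Luminescence was read 10 min after detection reagent.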
An asterisk follows results filed as active; u = inconclusive; x = no result shown; [ ] = remark or other dose. The call rests on the fitted dose curve; in most records, active means well fitted curve in the direction sought with a large enough effect; inconclusive means small, poorly fitted or top-dose-only effect, or another doubt; inactive means no such curve, though single readings can be large; an effect the other way counts as inactive or inconclusive. Potency means the concentration at half of the fitted maximal effect.

SMILES | ELG1 genotox | MCF10A rereplic | ELG1 repair inh | SW480 rerep | AT treatment | p53 reactivator
N#Cc1cc2c(nc1SCC(=O)Nc1cc(Cl)ccc1Cl)C1CCN2CC1 | u | 0.58µM* | 9% | u | 3% | 45µM*
NC(N)=N/N=C/c1cn(-c2ccccc2)nc1-c1cccs1 | 1% | 7.3µM* | 0% | -19% | -2% | -13%
COc1ccc(CC(=O)NC(=S)NNC(=O)COc2c(C)cccc2C)cc1 | -6% | u | -15% | -9% | -7% | 11%
N#Cc1cc2c(nc1SCC(=O)Nc1ccc(Cl)cc1)C1CCN2CC1 | -4% | 187% | -12% | u | 3% | u
O=C(N=Nc1c(O)n(C2OC(=O)c3ccccc32)c2ccccc12)c1ccco1 (stereo unspecified) | 5% | x | u | x | 7% | -1%
CC(C)=CC1C(C(=O)OCc2coc(Cc3ccccc3)c2)C1(C)C (stereo unspecified) | x | u | x | -1% | x | x
COc1cc(C(=O)N/N=C/c2ccc(OC(=O)N3CCOCC3)cc2)cc(OC)c1OC | 10% | 6.5µM* | 14% | 21µM* | -3% | 10%
COc1ccc2c3c([nH]c2c1)C(C)=NCC3 | -9% | -8% | 9.2µM* | u | u | 2%
CC(=O)Nc1ccc(S(=O)(=O)N2CCSC2c2ccc(C)cc2)cc1 (stereo unspecified) | -19% | u | 16µM* | -4% | 11% | -3%
CCC(=NCc1cc(OC)cc(OC)c1)c1c(O)n(C)c(=O)n(C)c1=O | -17% | 0% | 21µM* | -4% | 0% | 3%
Cc1nn(Cc2ccc(Cl)cc2Cl)c(Cl)c1C(=O)O | -3% | 14% | -6% | u | -3% | 6%
CCC(=Nc1ccc(OC)cc1OC)c1c(O)n(C)c(=O)n(C)c1=O | -5% | -20% | u | -5%[9.22 µM] | -12% | -1%
O=c1[nH]c(=S)n(-c2cccc(Cl)c2)c(O)c1/C=N/N1CCOCC1 | -1% | 6% | -5% | 4% | -7% | 3%
CC(=NCc1ccc2c(c1)OCO2)c1c(O)n(C)c(=O)n(C)c1=O | -9% | u | u | -4% | 4% | -12%
Cc1sc2ncnc(N3CCC(C(=O)Nc4ccc(C#N)c(Cl)c4)CC3)c2c1C | -6% | 13µM* | u | 0% | 6% | -8%
Cc1ccccc1CN1Cc2cnnn2-c2ccccc2C1C#N (stereo unspecified) | x | 6.5µM* | x | u | x | x
CC1=NCCc2c1[nH]c1cc(O)ccc21 | -13% | u | 5% | u | 31% | -2%
CC(O)C1C=CC=CC(=O)OC2CC3OC4C5OC5(C)CCC4(COC(=O)C4OC4(C)C(O)CO1)C2(C)C31CO1 (stereo unspecified) | x | 0.15µM* | x | 0.46µM* | x | x
CC(C)C[C@H]1CNC(=S)N1CC1CCN(CC2CCC(C(C)(C)C)CC2)CC1 (stereo partly specified) | x | u | x | 2% | x | x
Cc1cc(O)cc2c1O[C@](C)(CCC[C@H](C)CCC[C@H](C)CCCC(C)C)CC2 | x | 19% | x | 6% | x | x
Nc1nc(SCc2ccc(Cl)cc2Cl)n[nH]1 | 21µM* | 1% | u | 5% | 3% | 3%
COC12C(COC(N)=O)C3=C(C(=O)C(C)=C(N)C3=O)N1CC1C2N1C (stereo unspecified) | 0% | -17% | u | u | -3% | -4%
COc1ccc(C(=O)Nc2ccccc2-c2nnn(CC(=O)Nc3ccc4c(c3)OCCO4)n2)cc1 | u | 16µM* | u | 4% | 6% | 2%
